About 83,000 compounds went through this panel and 20% of them were active in at least one assay; those are over-represented in the sample as a whole.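 Activity criterion: percent growth below 10, measured after cells in 96-well plates were exposed to a single compound concentration for 48 hours.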 Unmarked numbers belong to inactive results. Activity calls are given as the source filed them.

Some test systems named below: SK-MEL-2 melanoma; EKVX NSCLC; SN12C renal; TK-10 renal; ACHN renal; CAKI-1 renal; A498 renal; CCRF-CEM leukemia; MOLT-4 leukemia; SR leukemia; RPMI-8226 leukemia; OVCAR-8 ovarian; OVCAR-5 ovarian; OVCAR-4 ovarian; IGROV1 ovarian; OVCAR-3 ovarian; HS 578T breast; NCI/ADR-RES ovarian; SK-OV-3 ovarian; UO-31 renal.
Common to all, as to assay: NCI-60 one-dose screen, 48 h (100 = growth as untreated, 0 = no growth, -100 = all killed)
What all share (conditions): 10 µM unless noted

For `CN(C)c1ccc(/C=C/C2=[N+](C)c3ccccc3C2(C)C)cc1`, the growth with SK-MEL-2 melanoma was 16.4%; in the experiment with EKVX NSCLC, 22.6%; in the experiment with SN12C renal, -9.66% (active); in the experiment with TK-10 renal, 30.4%; in the experiment on ACHN renal it was 14%; in the experiment with CAKI-1 renal, 29.3%. In addition, the growth in the experiment on A498 renal is 66.6%; in the experiment with CCRF-CEM leukemia it was 11.9%; in the experiment with MOLT-4 leukemia, -6.54% (active); with SR leukemia, 6.36% (active); in the experiment with RPMI-8226 leukemia, -20.3% (active); in the experiment with OVCAR-8 ovarian it was 14.8%. Moreover, the growth in the experiment with OVCAR-5 ovarian was 35.6%; in the experiment with OVCAR-4 ovarian, 31.2%; in the experiment on IGROV1 ovarian, 34.7%; with OVCAR-3 ovarian, 10%; in the experiment with HS 578T breast, 43.3%; in the experiment with NCI/ADR-RES ovarian, 77.8%.
As to `Cc1c(C)c2c(c(C)c1OC(=O)CCC(=O)[O-])CCC(C)(CCCCCCCCCCC[P+](c1ccccc1)(c1ccccc1)c1ccccc1)O2` (centres undefined), the growth with SK-MEL-2 melanoma is -64.4% (active); with EKVX NSCLC, -25.1% (active); with SN12C renal it was -65.7% (active); in the experiment on TK-10 renal, -14.2% (active); with ACHN renal, -5.75% (active); in the experiment with CAKI-1 renal, -28.3% (active). Moreover, the growth with A498 renal was -73.9% (active); in the experiment on CCRF-CEM leukemia, 0.344% (active); in the experiment on MOLT-4 leukemia, -25.5% (active); in the experiment with SR leukemia it was -25.5% (active); in the experiment with RPMI-8226 leukemia, -47.7% (active); in the experiment with OVCAR-8 ovarian it was 3.73% (active). In addition, the growth in the experiment with OVCAR-5 ovarian is 13.5%; in the experiment on OVCAR-4 ovarian, -1.74% (active); in the experiment with SK-OV-3 ovarian, -27% (active); in the experiment on IGROV1 ovarian, -13.1% (active); in the experiment on OVCAR-3 ovarian, -76.4% (active); with HS 578T breast, -15% (active).
As to `COc1cccc(C(=O)Nc2cccc(NC(=O)c3ccccn3)c2)c1`, the growth was 108% in the experiment with SK-MEL-2 melanoma; 94.1% in the experiment on EKVX NSCLC; 98.8% in the experiment on SN12C renal; 96.6% in the experiment with TK-10 renal; 100% in the experiment on ACHN renal; 99.1% in the experiment on CAKI-1 renal. Moreover, the growth with CCRF-CEM leukemia was 103%; with MOLT-4 leukemia, 88.6%; with SR leukemia it was 77%; with RPMI-8226 leukemia it was 101%; in the experiment with OVCAR-8 ovarian, 104%; with OVCAR-5 ovarian, 94.3%. Also, the growth in the experiment on OVCAR-4 ovarian was 96.4%; in the experiment on SK-OV-3 ovarian, 97.7%; in the experiment on IGROV1 ovarian it was 101%; with OVCAR-3 ovarian it was 105%; with HS 578T breast, 116%; in the experiment on NCI/ADR-RES ovarian, 96.1%.
Take `COc1ccc(NC(=O)CSc2oc(-c3ccccc3)nc2S(=O)(=O)c2ccc(Cl)cc2)c(OC)c1`: the growth in the experiment with SK-MEL-2 melanoma is 66.4%; in the experiment with EKVX NSCLC, 74.7%; in the experiment on SN12C renal, 75.8%; in the experiment with ACHN renal it was 36.6%; in the experiment with CAKI-1 renal, 86.1%; in the experiment with A498 renal, 49.9%. Also, the growth in the experiment with CCRF-CEM leukemia was 89.1%; in the experiment with MOLT-4 leukemia, 73%; in the experiment with SR leukemia it was 65.2%; with RPMI-8226 leukemia, 49.9%; in the experiment on OVCAR-8 ovarian, 34.3%; in the experiment on OVCAR-5 ovarian, 107%. Also, the growth is 64.6% in the experiment with OVCAR-4 ovarian; 83.2% in the experiment on SK-OV-3 ovarian; 93.5% in the experiment on IGROV1 ovarian; 75.3% in the experiment on OVCAR-3 ovarian; 36.2% in the experiment on HS 578T breast; 61.7% in the experiment on NCI/ADR-RES ovarian.
Turning to `CC(C)n1cc(C2=C(c3cccc4ccccc34)C(=O)NC2=O)c2cc(Br)ccc21`, the growth with SK-MEL-2 melanoma is 73.8%; with EKVX NSCLC, 85%; in the experiment on SN12C renal it was 75.4%; in the experiment on TK-10 renal it was 109%; in the experiment with ACHN renal, 53.8%; in the experiment on CAKI-1 renal, 27.9%. Moreover, the growth was -8.37% (active) with A498 renal; 52.8% with CCRF-CEM leukemia; 49% in the experiment on MOLT-4 leukemia; 25.8% in the experiment on SR leukemia; 92.1% in the experiment with RPMI-8226 leukemia; 72.7% with OVCAR-8 ovarian. Also, the growth is 89.8% in the experiment on OVCAR-5 ovarian; 64.9% in the experiment with OVCAR-4 ovarian; 64% in the experiment on SK-OV-3 ovarian; 69.9% in the experiment on IGROV1 ovarian; 20.7% with OVCAR-3 ovarian; 21.1% in the experiment with NCI/ADR-RES ovarian.
`O=c1c2cccc3c(N4CCOCC4)ccc(c32)c2nc3ccccc3n12`: the growth in the experiment with SK-MEL-2 melanoma is 108%; in the experiment on EKVX NSCLC, 38.3%; in the experiment on SN12C renal, 87.6%; with TK-10 renal, 71.8%; in the experiment on ACHN renal, 91.1%; in the experiment on CAKI-1 renal, 69.6%. Also, the growth with A498 renal was 101%; with CCRF-CEM leukemia, 93.1%; in the experiment with MOLT-4 leukemia, 90.8%; in the experiment on SR leukemia, 83.7%; in the experiment on RPMI-8226 leukemia, 81.7%; with OVCAR-8 ovarian, 93.8%. Further, the growth in the experiment with OVCAR-5 ovarian was 99.2%; in the experiment on OVCAR-4 ovarian it was 69.9%; with SK-OV-3 ovarian it was 91.4%; in the experiment with IGROV1 ovarian, 58.3%; with OVCAR-3 ovarian, 100%; with NCI/ADR-RES ovarian, 93.9%.
Regarding `CC(C)(C)[C@H](OCc1cn([C@H]2C[C@@H](O)[C@@H](CO)O2)c(=O)[nH]c1=O)c1ccc(C#Cc2ccccc2)cc1[N+](=O)[O-]`, the growth is 81.3% with SK-MEL-2 melanoma; 67.4% with EKVX NSCLC; 88.5% in the experiment with SN12C renal; 72% in the experiment on UO-31 renal; 77.4% in the experiment on ACHN renal; 79.3% in the experiment with CAKI-1 renal. For the same compound, the growth with CCRF-CEM leukemia is 72.2%; in the experiment with MOLT-4 leukemia it was 57.6%; in the experiment on SR leukemia, 35.7%; with RPMI-8226 leukemia it was 36.8%; with OVCAR-8 ovarian, 87%; with OVCAR-5 ovarian, 97.6%. In addition, the growth in the experiment on OVCAR-4 ovarian is 85%; in the experiment on SK-OV-3 ovarian, 93.5%; with IGROV1 ovarian, 88%; in the experiment on OVCAR-3 ovarian, 87.7%; with HS 578T breast it was 77.9%; in the experiment with NCI/ADR-RES ovarian, 87.5%.
In the case of `O=C(Nc1ccccc1)Nc1ccccc1CNc1nc(Nc2ccc(OCCN3CCCC3)cc2)ncc1Cl`, the growth in the experiment with SK-MEL-2 melanoma was 49.9%; with EKVX NSCLC, 85.8%; in the experiment with SN12C renal, 57.8%; in the experiment with TK-10 renal, 94.8%; in the experiment with ACHN renal, 18.2%; with CAKI-1 renal it was 62.7%. Besides, the growth was 31.5% in the experiment on A498 renal; 20.4% in the experiment with CCRF-CEM leukemia; 37.9% in the experiment with MOLT-4 leukemia; -6.4% (active) in the experiment on SR leukemia; -0.283% (active) in the experiment with RPMI-8226 leukemia; 50.4% in the experiment with OVCAR-8 ovarian. In addition, the growth is 106% in the experiment with OVCAR-5 ovarian; 19.5% in the experiment on OVCAR-4 ovarian; 86.1% in the experiment with SK-OV-3 ovarian; 84.2% in the experiment with IGROV1 ovarian; 2.33% (active) in the experiment with OVCAR-3 ovarian; 66.3% in the experiment with HS 578T breast. Moreover, the growth in the experiment on NCI/ADR-RES ovarian was 71%.
Take `COc1ccc(/C(C)=C(\c2ccc(Cl)cc2)c2ccc(OCCCN(C)C)cc2)cc1`: the growth in the experiment on SK-MEL-2 melanoma was 90.4%; in the experiment with EKVX NSCLC it was 88.6%; in the experiment with SN12C renal, 79.9%; in the experiment on TK-10 renal, 94.7%; in the experiment with ACHN renal it was 91.9%; in the experiment with CAKI-1 renal, 67.1%. In addition, the growth in the experiment with CCRF-CEM leukemia was 53.1%; in the experiment on MOLT-4 leukemia, 55.8%; in the experiment on SR leukemia, 0.701% (active); in the experiment on RPMI-8226 leukemia it was 25.6%; with OVCAR-8 ovarian, 85%; in the experiment with OVCAR-5 ovarian, 83.4%. Besides, the growth in the experiment with OVCAR-4 ovarian was 90.4%; in the experiment on SK-OV-3 ovarian, 111%; with IGROV1 ovarian, 81.3%; in the experiment on OVCAR-3 ovarian, 89%; with HS 578T breast, 71.5%; with NCI/ADR-RES ovarian it was 86.5%.
On to `CCOC(=O)c1c(C)n2c(=O)cc(C)c3c(OC(C)=O)c(OC(C)=O)cc1c32`, for which the growth with SK-MEL-2 melanoma is 87%; with SN12C renal, 74.3%; in the experiment on UO-31 renal, 71%; with TK-10 renal, 96%; in the experiment with ACHN renal, 58.3%; in the experiment on CAKI-1 renal it was 72.2%. In addition, the growth is 116% with A498 renal; 3.61% (active) in the experiment with CCRF-CEM leukemia; 19.3% in the experiment on MOLT-4 leukemia; 17.8% with SR leukemia; 42.3% in the experiment on RPMI-8226 leukemia; 62.2% in the experiment on OVCAR-8 ovarian. For the same compound, the growth in the experiment with OVCAR-5 ovarian is 99.2%; in the experiment with OVCAR-4 ovarian, 34.6%; with SK-OV-3 ovarian, 103%; with IGROV1 ovarian, 76.9%; in the experiment with OVCAR-3 ovarian it was 6.3% (active); with HS 578T breast, 91.4%. The growth in the experiment on NCI/ADR-RES ovarian was 33%.
On to `O=C(O)/C=C/c1cn(-c2ccccc2)nc1-c1ccc(F)cc1`, for which the growth in the experiment on SK-MEL-2 melanoma is 106%; with SN12C renal, 91.1%; with UO-31 renal, 60.7%; with ACHN renal, 92%; in the experiment on CAKI-1 renal, 88.9%; in the experiment on A498 renal, 76.1%. Moreover, the growth in the experiment on CCRF-CEM leukemia is 86.4%; in the experiment with MOLT-4 leukemia, 109%; in the experiment with SR leukemia, 104%; with RPMI-8226 leukemia, 97.4%; with OVCAR-8 ovarian, 87.4%; in the experiment on OVCAR-5 ovarian, 88.8%. Besides, the growth is 99.1% in the experiment on OVCAR-4 ovarian; 87.8% in the experiment on SK-OV-3 ovarian; 91.6% in the experiment with IGROV1 ovarian; 96% with OVCAR-3 ovarian; 83.4% with HS 578T breast; 90.4% with NCI/ADR-RES ovarian.
Regarding `COc1cccc(NC(=O)c2sc3nc(C)c(C(=O)c4ccccc4)cc3c2N)c1`, the growth in the experiment on SK-MEL-2 melanoma was 93.7%; in the experiment on SN12C renal it was 94.4%; in the experiment with UO-31 renal, 93%; in the experiment with TK-10 renal it was 102%; with ACHN renal, 96.6%; in the experiment on CAKI-1 renal it was 63.2%. Further, the growth in the experiment on A498 renal was -2.09% (active); in the experiment on CCRF-CEM leukemia, 99%; in the experiment on MOLT-4 leukemia it was 115%; in the experiment on SR leukemia, 45.4%; in the experiment with RPMI-8226 leukemia, 94.5%; with OVCAR-8 ovarian, 98.8%. Besides, the growth was 97.5% with OVCAR-5 ovarian; 87.9% in the experiment on OVCAR-4 ovarian; 41% in the experiment on SK-OV-3 ovarian; 91.7% in the experiment on IGROV1 ovarian; 92.9% in the experiment on OVCAR-3 ovarian; 72.9% with HS 578T breast. For the same compound, the growth in the experiment on NCI/ADR-RES ovarian is 98.1%.

The values above are taken from PubChem BioAssay (NCI).
